Reference: PubChem BioAssay
For some assays here: Entries with a potency or affinity are not part of this list. Activity calls are given as the source filed them.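 Rule for the calls, unless noted: active = hit in primary screen, with calcium signal over 5 SD above buffer well mean in both duplicates; inactive = the rest.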

Key:
[1] = tested on: TRPC4 beta (transient receptor potential cation channel C4), mouse; assay: TRPC4 cation channel opening, retest – cell-based, Fluo4 calcium, HEK293 TRPC4beta/mu-opioid, duplicates, 10 µM, confirmation (AID 2426;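 active = fluorescence ratio normalized to control raised more than 50% in primary screen plus both repeat runs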;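 for activation: percent rise of integrated ratio over buffer wells lacking compound which define 0%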); details: Fluo4 calcium fluorescence, at 10 µM; stronger effect = higher value
[2] = tested on: transient receptor potential cation channel C4 beta (TRPC4), mouse; assay: TRPC4 cation channel opening, second retest – cell-based, second round, Fluo4, HEK293 TRPC4beta/mu-opioid, 1 µM, confirmation (AID 2461;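 active = primary screen active and over 50% activation in each of two duplicate runs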;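 for activation: 0% = wells without test compound as baseline of integrated fluorescence ratio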); details: Fluo4 calcium fluorescence, at 1 µM; stronger effect = higher value
[3] = tested on: TRPC4 (transient receptor potential cation channel C4 beta), mouse; assay: potentiation of DAMGO EC20 TRPC4 response – cell-based, second round, Fluo-4, HEK293 TRPC4beta/mu-opioid, 1 µM, confirmation (AID 2554;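 active = primary screen hit whose fluorescence ratio, in both repeats, exceeds the weak agonist control mean by 3 SD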); details: DAMGO EC20, Fluo-4 calcium flux, at 1 µM; stronger effect = higher value
[4] = tested on: TRPC4 beta (transient receptor potential cation channel C4), mouse; assay: potentiation of DAMGO EC20 TRPC4 response – cell-based, Fluo-4, HEK293 TRPC4beta/mu-opioid, confirmation (AID 2555;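 active = primary screen hit whose calcium fluorescence ratio, in both repeats, exceeds the weak agonist control mean by 3 SD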); details: DAMGO EC20, Fluo-4 calcium flux, at 10 µM; stronger effect = higher value
[5] = molecular target: Short transient receptor potential channel 4 (Mus musculus) (UniProt Q9QUQ5); assay: blockers of DAMGO-evoked TRPC4 calcium flux – cell-based, Fluo4, HEK293 TRPC4beta/mu-opioid, confirmation (AID 2636;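 active = calcium signal cut by more than 3 SD below the full-agonist control yet still positive, in both repeats and the earlier primary screen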); details: at 10 µM; stronger effect = higher value
[6] = molecular target: Short transient receptor potential channel 4 (Mus musculus) (UniProt Q9QUQ5); assay: blockers of DAMGO-evoked TRPC4 calcium flux – cell-based, second round, Fluo4, HEK293 TRPC4beta/mu-opioid, 1 µM, confirmation (AID 2637;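 active = calcium signal ratio cut to more than 3 SD under the fully stimulated control mean yet still positive, in both repeats and the primary screen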); details: at 1 µM; stronger effect = higher value
[7] = molecular target: Short transient receptor potential channel 4 (Mus musculus) (UniProt Q9QUQ5); assay: potentiation of DAMGO-evoked TRPC4 calcium signal – cell-based, HEK293 TRPC4/mu-opioid, Fluo-4 calcium, EC20 DAMGO, dose response (AID 434941;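 active = earlier screen potentiator hit that boosts the TRPC4 ion channel at some dose, with a dose response; inactive = no potentiation, no dose response, or not a prior hit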;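 note: calcium entry triggered by an EC20 dose of DAMGO at the co-expressed mu-opioid receptor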)
[8] = molecular target: Short transient receptor potential channel 4 (Mus musculus) (UniProt Q9QUQ5); assay: block of DAMGO-driven TRPC4 calcium entry – cell-based, HEK293 TRPC4/mu-opioid, Fluo-4 calcium, dose response (AID 434942;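 active = primary screen inhibitor hit that blocks the TRPC4 channel at some tested dose, yielding a dose curve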)
[9] = molecular target: Short transient receptor potential channel 6 (Mus musculus) (UniProt Q61143); assay: TRPC6 blockade by TRPC4 inhibitor hits – cell-based, HEK293, membrane potential dye, duplicate, selectivity assay for TRPC4 inhibitor project, confirmation (AID 434948;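 active = active in primary screen and both duplicates, each dropping signal beyond three positive-control SD with fluorescence still positive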); details: HEK293 TRPC6, membrane potential dye fluorescence, at 10 µM, stimulated with maximal-effect acetylcholine; stronger effect = higher value
[10] = molecular target: Short transient receptor potential channel 6 (Mus musculus) (UniProt Q61143); assay: TRPC6 opening by TRPC4 activator hits – cell-based, HEK293, membrane potential dye, duplicate, selectivity assay for TRPC4 activator project, confirmation (AID 434950;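 active = membrane potential signal rise above negative control mean plus 3 SD in both duplicates, also active in the earlier TRPC4 screen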;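 for activation: 0% = buffer only wells and 100% = acetylcholine maximal-effect wells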); details: HEK293 TRPC6, membrane potential fluorescence, at 10 µM; activation: stronger effect = higher value; outcome: activation
[11] = molecular target: Short transient receptor potential channel 6 (Mus musculus) (UniProt Q61143); assay: positive modulators of mouse TRPC6 channel – HEK293 cells, membrane potential dye, duplicate, selectivity assay for TRPC4 potentiator project, confirmation (AID 434952;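 active = compound raising the membrane signal above positive-control mean plus 3 SD in both repeats, and a primary screen hit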); details: HEK293 TRPC6, membrane potential dye fluorescence, at 10 µM, maximal acetylcholine added after compound; stronger effect = higher value
[12] = molecular target: Short transient receptor potential channel 4 (Mus musculus) (UniProt Q9QUQ5); assay: calcium flux activators in TRPC4/5HT1a cells, counter-screen for TRPC4 activator project, cell-based, second counter screen, HEK293 TRPC4/5HT1a, Fluo-4 (AID 434977;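 active = calcium signal rise above buffer-control mean plus 5 SD in both duplicates, and also a hit in the primary screen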;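 for activation: plate controls were assay buffer for no effect and maximal serotonin response for full effect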); details: Fluo-4 calcium flux, at 10 µM; stronger effect = higher value
[13] = serotonin-gated TRPC4 signal block – cell-based, second counter screen, HEK293 TRPC4/5HT1a, Fluo-4, counter-screen for TRPC4 inhibitor project, confirmation (AID 434978;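 active = primary screen active whose calcium signal fell more than 3 SD beyond the full-serotonin control mean in both duplicate plates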;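 note: serotonin given first at submaximal then at maximal dose after compound preincubation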); details: Fluo-4 calcium flux, at 10 µM, serotonin added to trigger calcium flux; stronger effect = higher value
[14] = tested on: TRPC4 (mouse), co-expressed with 5HT1a in HEK293; assay: enhancement of serotonin-evoked TRPC4 response – cell-based, second counter screen, HEK293 TRPC4/5HT1a, Fluo-4, counter-screen for TRPC4 potentiator project, confirmation (AID 434979;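 active = signal rise over 3 SD above mean of control wells given weak agonist, in both repeats and first screen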); details: Fluo-4 calcium flux, at 10 µM, serotonin added at its EC20 dose; stronger effect = higher value
[15] = nonspecific calcium rise without TRPC4 – cell-based, HEK293 mu-opioid receptor line, counter-screen for TRPC4 activator project, confirmation (AID 449723); details: HEK293 mu-opioid cells, Fluo-4 calcium fluorescence, at 10 µM; stronger effect = higher value;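 note: counter screen cells carry the mu-opioid receptor alone and lack TRPC4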
[16] = nonspecific potentiation of DAMGO calcium response – cell-based, HEK293 mu-opioid receptor line, counter-screen for TRPC4 allosteric potentiator project, confirmation (AID 449724;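 active = calcium signal rise more than 3 SD above the low-dose agonist control mean, in both duplicate plates and the primary screen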); details: HEK293 mu-opioid receptor cells, Fluo-4 calcium flux, at 10 µM, compound added before EC20 DAMGO stimulus; stronger effect = higher value

Short transient receptor potential channel 6 (Mus musculus), sequence (Q61143 whole entry, looked up): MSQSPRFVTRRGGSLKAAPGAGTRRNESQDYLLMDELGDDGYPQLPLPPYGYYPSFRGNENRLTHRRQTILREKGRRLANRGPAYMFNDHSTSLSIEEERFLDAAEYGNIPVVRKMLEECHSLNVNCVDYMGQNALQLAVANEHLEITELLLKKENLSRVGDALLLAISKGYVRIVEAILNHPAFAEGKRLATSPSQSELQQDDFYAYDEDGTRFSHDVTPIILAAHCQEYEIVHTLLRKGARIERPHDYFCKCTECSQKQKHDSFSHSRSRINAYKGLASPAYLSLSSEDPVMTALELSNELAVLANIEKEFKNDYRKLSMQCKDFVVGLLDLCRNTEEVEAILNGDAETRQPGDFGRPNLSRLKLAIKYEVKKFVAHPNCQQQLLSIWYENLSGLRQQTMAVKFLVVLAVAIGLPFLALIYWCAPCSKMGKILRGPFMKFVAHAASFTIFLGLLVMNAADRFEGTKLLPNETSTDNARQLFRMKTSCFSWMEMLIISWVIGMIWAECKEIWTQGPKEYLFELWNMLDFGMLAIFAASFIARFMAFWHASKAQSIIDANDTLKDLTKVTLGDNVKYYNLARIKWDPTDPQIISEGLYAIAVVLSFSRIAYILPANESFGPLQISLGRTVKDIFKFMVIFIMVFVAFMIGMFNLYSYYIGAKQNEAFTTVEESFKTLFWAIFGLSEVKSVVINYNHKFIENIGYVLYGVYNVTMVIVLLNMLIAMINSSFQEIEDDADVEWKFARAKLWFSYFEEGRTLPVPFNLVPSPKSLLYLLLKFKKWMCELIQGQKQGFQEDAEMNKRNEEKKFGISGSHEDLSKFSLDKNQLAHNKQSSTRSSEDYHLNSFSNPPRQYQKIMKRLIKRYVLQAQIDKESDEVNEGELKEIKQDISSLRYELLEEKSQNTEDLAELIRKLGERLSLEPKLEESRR
Short transient receptor potential channel 4 (Mus musculus), sequence (Q9QUQ5 whole entry, looked up): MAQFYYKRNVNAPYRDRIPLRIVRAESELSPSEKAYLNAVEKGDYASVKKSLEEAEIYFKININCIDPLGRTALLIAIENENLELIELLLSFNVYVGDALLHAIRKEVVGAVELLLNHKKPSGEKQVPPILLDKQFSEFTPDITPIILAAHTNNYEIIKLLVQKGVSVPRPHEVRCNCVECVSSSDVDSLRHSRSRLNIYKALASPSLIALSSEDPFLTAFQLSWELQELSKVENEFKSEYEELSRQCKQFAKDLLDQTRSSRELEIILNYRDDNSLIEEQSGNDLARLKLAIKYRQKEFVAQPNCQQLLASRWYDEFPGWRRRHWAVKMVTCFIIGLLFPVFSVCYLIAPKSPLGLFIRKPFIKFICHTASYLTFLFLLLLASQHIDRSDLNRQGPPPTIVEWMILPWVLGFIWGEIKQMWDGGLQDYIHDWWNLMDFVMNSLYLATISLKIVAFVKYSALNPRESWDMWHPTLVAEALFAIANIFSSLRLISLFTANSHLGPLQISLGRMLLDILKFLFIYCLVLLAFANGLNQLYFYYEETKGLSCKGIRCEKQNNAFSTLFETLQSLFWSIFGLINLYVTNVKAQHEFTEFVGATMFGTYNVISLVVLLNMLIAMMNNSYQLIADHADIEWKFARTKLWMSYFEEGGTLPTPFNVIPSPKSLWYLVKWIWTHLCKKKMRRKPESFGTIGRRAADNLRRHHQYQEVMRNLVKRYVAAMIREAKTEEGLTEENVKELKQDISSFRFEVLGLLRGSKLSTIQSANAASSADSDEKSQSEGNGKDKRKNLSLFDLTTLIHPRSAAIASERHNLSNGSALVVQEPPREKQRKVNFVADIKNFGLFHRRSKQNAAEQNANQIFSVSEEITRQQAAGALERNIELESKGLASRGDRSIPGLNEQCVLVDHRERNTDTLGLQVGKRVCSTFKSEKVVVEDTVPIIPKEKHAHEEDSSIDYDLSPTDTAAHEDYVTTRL

CN(C)C(CNC(=O)c1cccc(S(=O)(=O)N(C)C)c1)c1ccccc1 (configuration not stated)
active: activation [1] 84% | activation [10] 39.5%
inactive: outcome [2] | outcome [3] | outcome [4] | outcome [5] | outcome [6] | outcome [7] | outcome [8] | outcome [9] | outcome [11] | outcome [12] | outcome [13] | outcome [14] | outcome [15] | outcome [16]

Cc1cccc(OCCC(=O)NCC(c2ccccc2)N(C)C)c1 (configuration not stated)
inactive: outcome [1] | outcome [2] | outcome [3] | outcome [4] | outcome [5] | outcome [6] | outcome [7] | outcome [8] | outcome [9] | outcome [11] | outcome [12] | outcome [13] | outcome [14] | outcome [15] | outcome [16]
active: activation [10] 52%

CCOc1ccccc1C1CC(c2ccc(Cl)cc2)Nc2nc(N)nn21 (configuration not stated)
inactive: outcome [2] | outcome [3] | outcome [4] | outcome [5] | outcome [6] | outcome [7] | outcome [8] | outcome [9] | outcome [10] | outcome [11] | outcome [13] | outcome [14] | outcome [15] | outcome [16]
active: activation [1] 243% | activation [12] 6.24%

CCN1CCN(c2ccc(S(=O)(=O)N3CCOCC3)cc2NC(=O)c2ccccc2OC(F)F)CC1
active: activation [1] 204% | activation [2] 136% | activation [12] 77.8%
inactive: outcome [3] | outcome [4] | outcome [5] | outcome [6] | outcome [7] | outcome [8] | outcome [9] | outcome [10] | outcome [11] | outcome [13] | outcome [14] | outcome [15] | outcome [16]

CNCCOc1ccc(Cl)c(Cl)c1
active: activation [1] 81% | activation [2] 54% | potentiation [3] 44% | potentiation [4] 23% | activation [10] 39.5% | activation [12] 24.9% | potentiation [14] 24%
inactive: outcome [5] | outcome [6] | outcome [7] | outcome [8] | outcome [9] | outcome [11] | outcome [13] | outcome [15] | outcome [16]

Cc1cccc(OCCOCCN2CCNCC2)c1C
inactive: outcome [3] | outcome [4] | outcome [5] | outcome [6] | outcome [7] | outcome [8] | outcome [9] | outcome [11] | outcome [13] | outcome [14] | outcome [15] | outcome [16]
active: activation [1] 167% | activation [2] 69% | activation [10] 35% | activation [12] 65.6%

COc1ccc(C(CNC(=O)c2cccc(NS(=O)(=O)c3ccc(Br)cc3)c2)N(C)C)cc1 (configuration not stated)
inactive: outcome [3] | outcome [4] | outcome [5] | outcome [6] | outcome [7] | outcome [8] | outcome [9] | outcome [11] | outcome [13] | outcome [14] | outcome [15] | outcome [16]
active: activation [1] 253% | activation [2] 83% | activation [10] 35% | activation [12] 29.9%

CC(C)Cc1ccc(CN2CCCC(NC(=O)CCn3cnnn3)C2)cc1 (configuration not stated)
active: activation [1] 111% | activation [12] 27.9%
inactive: outcome [2] | outcome [3] | outcome [4] | outcome [5] | outcome [6] | outcome [7] | outcome [8] | outcome [9] | outcome [10] | outcome [11] | outcome [13] | outcome [14] | outcome [15] | outcome [16]

COc1ccc(N2CCN(Cc3nc4ccccc4n3C)CC2)cc1
inactive: outcome [2] | outcome [3] | outcome [4] | outcome [5] | outcome [6] | outcome [7] | outcome [8] | outcome [9] | outcome [10] | outcome [11] | outcome [12] | outcome [13] | outcome [14] | outcome [15] | outcome [16]
active: activation [1] 154%

Cc1ccc(NC(=O)NCC(c2ccccc2)N(C)C)cc1 (configuration not stated)
active: activation [1] 107% | activation [2] 136% | activation [10] 38.5%
inactive: outcome [3] | outcome [4] | outcome [5] | outcome [6] | outcome [7] | outcome [8] | outcome [9] | outcome [11] | outcome [12] | outcome [13] | outcome [14] | outcome [15] | outcome [16]

COc1ccc2c(Cl)c(-c3nnc(SCC(=O)c4ccccc4)n3C)sc2c1
inactive: outcome [1] | outcome [2] | outcome [3] | outcome [4] | outcome [5] | outcome [6] | outcome [7] | outcome [8] | outcome [9] | outcome [11] | outcome [12] | outcome [13] | outcome [14] | outcome [15] | outcome [16]
active: activation [10] 35.5%

Cc1oc(-c2ccccc2Cl)nc1CS(=O)CC(=O)NCCCN1CC(C)CC(C)C1 (configuration not stated)
inactive: outcome [3] | outcome [4] | outcome [5] | outcome [6] | outcome [7] | outcome [8] | outcome [9] | outcome [11] | outcome [13] | outcome [14] | outcome [15] | outcome [16]
active: activation [1] 78% | activation [2] 58% | activation [10] 31% | activation [12] 20.1%

CN(C)C(CNC(=O)c1ccc2nc[nH]c2c1)c1ccccc1 (configuration not stated)
active: activation [1] 145%
inactive: outcome [2] | outcome [3] | outcome [4] | outcome [5] | outcome [6] | outcome [7] | outcome [8] | outcome [9] | outcome [10] | outcome [11] | outcome [12] | outcome [13] | outcome [14] | outcome [15] | outcome [16]

CN(C)CCCN(C(=O)c1ccc(Cl)s1)c1nc2cc3c(cc2s1)OCO3
inactive: outcome [2] | outcome [3] | outcome [4] | outcome [5] | outcome [6] | outcome [7] | outcome [8] | outcome [9] | outcome [10] | outcome [11] | outcome [12] | outcome [13] | outcome [14] | outcome [15] | outcome [16]
active: activation [1] 63%

Cc1ccc(C(=O)NNC(=S)NC(=O)COc2ccccc2)cc1
inactive: outcome [2] | outcome [3] | outcome [4] | outcome [5] | outcome [6] | outcome [7] | outcome [8] | outcome [9] | outcome [10] | outcome [11] | outcome [13] | outcome [14] | outcome [15] | outcome [16]
active: activation [1] 171% | activation [12] 112%

CC(=O)n1cc([C@H]2C=C(C(=O)NCc3ccccc3)O[C@@H](OCc3ccc(CO)cc3)C2)c2ccccc21
inactive: outcome [1] | outcome [2] | outcome [3] | outcome [4] | outcome [5] | outcome [6] | outcome [7] | outcome [8] | outcome [9] | outcome [10] | outcome [11] | outcome [12] | outcome [13] | outcome [14] | outcome [15] | outcome [16]

COc1ccc(/C=N/NC(=O)C2COc3ccccc3O2)cc1OC (configuration not stated)
active: activation [1] 114% | activation [2] 59% | activation [10] 45% | activation [12] 52.1%
inactive: outcome [3] | outcome [4] | outcome [5] | outcome [6] | outcome [7] | outcome [8] | outcome [9] | outcome [11] | outcome [13] | outcome [14] | outcome [15] | outcome [16]
